Test results as given in PubChem BioAssay (NCATS).
Records with an inconclusive call do not appear. Activity calls are given as the source filed them. Unless noted, the call rests on the fitted dose curve; in most records, active means well fitted curve in the direction sought with a large enough effect; inconclusive means small, poorly fitted or top-dose-only effect, or another doubt; inactive means no such curve, though single readings can be large; an effect the other way counts as inactive or inconclusive.

Tests used:
[1] = biological target: Thyrotropin-releasing hormone receptor (Homo sapiens) (UniProt P34981); assay: qHTS for Small Molecule Agonists and Allosteric Enhancers of Human TRH Receptor: Validation Screen for Agonists (AID 493127;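 active means calcium activation more than 3 SD above the typical response in the agonist read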;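 further: intracellular calcium rise by fluo-8 fluorescence before TRH EC20 addition; 0% is about no effect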); conditions: TRH receptor agonist cell assay; at 2 µM; stronger effect = higher value
Thyrotropin-releasing hormone receptor (Homo sapiens), sequence (P34981 whole entry, looked up): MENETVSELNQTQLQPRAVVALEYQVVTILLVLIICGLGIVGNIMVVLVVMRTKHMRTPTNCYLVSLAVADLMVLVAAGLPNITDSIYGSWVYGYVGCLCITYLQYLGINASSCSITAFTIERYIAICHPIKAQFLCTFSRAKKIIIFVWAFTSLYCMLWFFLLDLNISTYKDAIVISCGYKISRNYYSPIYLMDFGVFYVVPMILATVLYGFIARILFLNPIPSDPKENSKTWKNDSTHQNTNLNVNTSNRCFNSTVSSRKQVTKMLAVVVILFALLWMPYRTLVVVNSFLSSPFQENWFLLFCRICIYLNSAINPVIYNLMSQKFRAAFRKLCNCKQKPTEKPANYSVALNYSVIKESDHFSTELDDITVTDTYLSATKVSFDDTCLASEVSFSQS
Outline: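 Compound-evoked intracellular calcium release in fluo-8-loaded TRHR cells, read kinetically on FDSS (Ex 480/Em 530, 1 s/cycle) after 23 nL pintool transfer. Agonist phase preceded 10 nM TRH EC20 addition.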

[2] = Nrf2 qHTS screen for inhibitors: Validation (AID 493153; active means well fitted inhibition curve with a large enough effect in the main read-out, with a control signal flat, not every such curve was filed as active); conditions: A549 ARE-Fluc reporter, 18-24 h; viability change: measured here: cytotoxicity max response; luciferase luminescence, at 46.1 µM (top of the series)
Outline: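 Concentration-response on A549 ARE_Fluc reporter cells exposed 18-24 h at 37 C, 5% CO2. Cytotoxicity read first by CellTiter-Fluor fluorescence (Ex 405/Em 525), then Nrf2 inhibition by BugLite luminescence after 15 min.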

[3] = qHTS for Inhibitors of Cell Surface uPA Generation: Validation Assay (AID 493164); conditions: mouse cells, plasminogen activation; series mostly up to 38.3 µM;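 further: RAW 264.7 macrophage cells exposed to compound for 18 h; 0% is about no effect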
Outline: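 ATP-Lite luminescence read-out: ATP remains high when uPA activity-dependent LF translocation into the cytoplasm is blocked. RAW 264.7 cells, 18 h compound exposure at 37 C; 7-point titration, 2.45 nM to 38.3 uM final.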

[4] = biological target: Galactokinase (Homo sapiens) (UniProt P51570); assay: qHTS Validation Assay for Inhibitors of Human Galactokinase (GALK) (AID 493189); conditions: purified human GALK enzyme activity, qHTS 7-point titration; series mostly up to 57.5 µM; further: 0% is about no effect
Galactokinase (Homo sapiens), sequence (P51570 whole entry, looked up): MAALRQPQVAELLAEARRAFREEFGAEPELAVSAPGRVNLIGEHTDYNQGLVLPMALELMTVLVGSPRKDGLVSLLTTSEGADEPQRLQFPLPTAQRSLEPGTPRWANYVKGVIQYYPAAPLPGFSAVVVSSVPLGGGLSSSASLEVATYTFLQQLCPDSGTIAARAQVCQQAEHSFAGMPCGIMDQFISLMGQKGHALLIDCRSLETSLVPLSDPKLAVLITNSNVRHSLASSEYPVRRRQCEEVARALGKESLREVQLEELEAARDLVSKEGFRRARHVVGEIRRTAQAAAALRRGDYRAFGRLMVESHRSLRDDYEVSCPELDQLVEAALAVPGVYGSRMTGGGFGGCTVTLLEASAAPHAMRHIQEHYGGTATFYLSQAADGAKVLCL
Outline: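 Compounds were pin-transferred into ATP buffer, then GALK-galactose mix was added (final 5 nM enzyme, 100 uM galactose, 35 uM ATP). After 1 h at room temperature, remaining ATP was measured luminescently.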

[5] = Validation screen for small molecules that induce DNA re-replication in SW480 colon adenocarcinoma cells (AID 504364); conditions: DNA re-replication phenotype (high-content imaging); series mostly up to 46.1 µM; further: 0% is about no effect
Outline: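 Image-based DNA content read-out: Hoechst stain 40 min, total nuclear fluorescence intensity (ex 405 nm, em 500-530 nm) after 48 h compound exposure of 250 SW480 cells/well at 37 C, 5% CO2, versus DMSO vehicle.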

[6] = biological target: Peptidyl-prolyl cis-trans isomerase NIMA-interacting 1 (Homo sapiens) (UniProt Q13526); assay: qHTS Validation Assay to Find Inhibitors of Pin1 (AID 504536; active means well fitted inhibition curve with a large enough effect in the polarisation, with a control signal flat, not every such curve was filed as active; the % refers to the polarisation;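 further: 0% = full Pin1 enzyme wells and -100% = no-enzyme wells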); conditions: Pin1 fluorescence polarization peptide binding assay; series mostly up to 57.5 µM
Peptidyl-prolyl cis-trans isomerase NIMA-interacting 1 (Homo sapiens), sequence (Q13526 whole entry, looked up): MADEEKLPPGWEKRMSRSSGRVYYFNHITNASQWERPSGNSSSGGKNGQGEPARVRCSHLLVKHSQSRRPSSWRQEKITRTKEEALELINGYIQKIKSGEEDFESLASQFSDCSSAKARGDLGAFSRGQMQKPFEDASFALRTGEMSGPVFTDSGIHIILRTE
Outline: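 Fluorescence polarization competition: compounds (titration) displace HiFluor-488-labeled Pin1-1b peptide from Pin1 (0.3 uM final) in pH 7.5 HEPES buffer with DTT, 10 min at room temperature; %Activity normalized to no-enzyme wells, curves fitted.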

[7] = biological target: Phosphoglycerate kinase, glycosomal (Trypanosoma brucei brucei) (UniProt P07378); assay: qHTS Validation Assay to Find Inhibitors of Phosphoglycerate Kinase (AID 504547); conditions: enzymatic PGK inhibition, coupled luminescence read-out; series mostly up to 57.5 µM;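 further: control wells lack PGK and mark full inhibition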
Phosphoglycerate kinase, glycosomal (Trypanosoma brucei brucei), sequence (P07378 whole entry, looked up): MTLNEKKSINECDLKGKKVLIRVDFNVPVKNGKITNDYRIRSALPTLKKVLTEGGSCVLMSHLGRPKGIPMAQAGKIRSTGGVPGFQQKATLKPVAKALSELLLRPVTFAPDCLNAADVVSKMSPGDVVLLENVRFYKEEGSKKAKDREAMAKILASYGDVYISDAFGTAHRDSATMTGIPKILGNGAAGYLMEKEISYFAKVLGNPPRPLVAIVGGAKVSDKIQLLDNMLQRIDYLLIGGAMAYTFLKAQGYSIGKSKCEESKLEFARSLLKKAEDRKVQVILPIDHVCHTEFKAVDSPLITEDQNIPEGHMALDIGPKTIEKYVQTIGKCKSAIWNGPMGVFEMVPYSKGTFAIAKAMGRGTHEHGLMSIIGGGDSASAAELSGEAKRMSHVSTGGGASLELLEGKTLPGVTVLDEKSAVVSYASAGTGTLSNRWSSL
Outline: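 Luminescence end-point (Kinase-Glo Plus, 10 min) after a 60 min room-temperature coupled reaction. GAPDH at 100nM final supplies 1,3-BPG to PGK. Buffer: 100mM TEA pH 7.6, 5mM MgCl2, 0.01% Tween-20. Wells lacking PGK served as controls.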

[8] = biological target: phosphoglycerate mutase (Leishmania major) (UniProt Q4Q090); assay: qHTS Validation Assay to Find Inhibitors of Phosphoglycerate Mutase (AID 504548); conditions: biochemical enzyme activity; series mostly up to 57.5 µM; further: on the % scale 0 is the no-effect control and ±100 the full control effect
phosphoglycerate mutase (Leishmania major), sequence (Q4Q090 1-553): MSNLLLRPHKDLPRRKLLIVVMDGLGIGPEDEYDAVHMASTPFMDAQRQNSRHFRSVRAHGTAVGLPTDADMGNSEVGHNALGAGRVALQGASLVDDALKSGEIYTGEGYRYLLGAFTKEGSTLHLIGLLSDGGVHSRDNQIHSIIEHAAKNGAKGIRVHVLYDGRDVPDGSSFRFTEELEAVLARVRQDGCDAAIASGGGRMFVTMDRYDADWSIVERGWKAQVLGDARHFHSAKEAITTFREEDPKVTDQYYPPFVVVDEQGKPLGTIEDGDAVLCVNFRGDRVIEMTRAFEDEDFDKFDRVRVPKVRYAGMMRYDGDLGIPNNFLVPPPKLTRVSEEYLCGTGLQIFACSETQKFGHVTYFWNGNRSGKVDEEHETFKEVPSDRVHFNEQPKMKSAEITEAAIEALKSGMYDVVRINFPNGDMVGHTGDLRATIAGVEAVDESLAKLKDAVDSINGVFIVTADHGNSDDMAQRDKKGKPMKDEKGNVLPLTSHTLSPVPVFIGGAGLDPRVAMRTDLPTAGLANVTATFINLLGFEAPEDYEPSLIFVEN
Outline: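 Lm PGAM at 1.25 nM final with substrate in 100 mM TEA pH 7.6, 5 mM MgCl2, 0.01% Tween-20; 45 min at room temperature. Kinase-GloPlus added, 10 min, end-point luminescence read.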

[9] = qHTS for Inhibitors of ATXN expression: Validation (AID 588378); conditions: cell-based ATXN2 expression reporter assay, luminescence; series mostly up to 57.1 µM; further: nearly all actives have a fitted effect of over 75% in size; further: potency means the concentration at half of the fitted maximal effect
Outline: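 Validation of ATXN2 expression inhibitors uses a cell-based luciferase fusion reporter in HEK293 cells, with 24 h compound exposure and paired viability (fluorescence) and reporter (luminescence) end-point reads.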

NCCCC(=O)O
14.4%: viability change [2]
inactive: activation [1] -0.125% | outcome [2] | outcome [3] | outcome [4] | outcome [5] | outcome [6] | outcome [7] | outcome [8] | Potency [9]

CN[C@H]1CC[C@@H](c2ccc(Cl)c(Cl)c2)c2ccccc21
inactive: outcome [2] | outcome [3] | outcome [4] | outcome [5] | outcome [6] | outcome [7] | outcome [8]
1.73%: viability change [2]
active: Potency [9] 14.1 µM
